# From PubChem BioAssay AID590 (National Center for Advancing Translational Sciences (NCATS), 2007)
# Among all 59,000 compounds or so, about 6,500 (11%) were called active. Another 15% or so got no clear call; they are omitted. No stated cut-off is given here; in the data, active means max dye-equivalent concentration above about 10 nM; inconclusive means mostly about 1.1 nM to 9.6 nM; inactive means weaker than that. For the sample, actives were picked, then their nearest neighbours and some compounds at random.
# Test: qHTS Assay for Spectroscopic Profiling in A350 Spectral Region
# Conditions: Compound autofluorescence, 340/450 nm, Alexa 350 dye-equivalents; active compounds read high
row,Structure (SMILES),max dye-equivalent concentration
1,Cc1noc(C)c1-c1nccc(N2CCOCC2)n1,inactive
2,Cc1ccc(C(=O)Nc2nnc(-c3cccs3)s2)cc1C,72 nM (active)
3,O=C(c1cccc(F)c1)N1CCC2(CCCN(Cc3ccncc3)C2)CC1,inactive
4,CCOC(=O)CSc1nncc2ccc(OC)c(OC)c12,inactive
5,CC1CN(C(=O)CN2C(=O)NC(C)(c3ccccc3)C2=O)CC(C)O1 (stereo not drawn),inactive
6,COc1ccc2oc(=O)c(C(=O)N3CCN(c4ccccc4F)CC3)cc2c1,41 nM (active)
7,C=C(Br)Cn1c(CCCC)nc2ccccc21,inactive
8,CCON=C1C(C)(C)C(C)(C)C(C)(C)C1(C)C,inactive
9,CS(=O)(=O)Nc1cccc(-c2cncnc2Nc2ccccc2)c1,inactive
10,COc1ccc(CNC(=O)C2CCN(S(=O)(=O)N3CCOCC3)CC2)cc1,inactive
11,CCCC(=O)Nc1ccc(C(=O)NCCCn2ccnc2)cc1,inactive
12,Cc1ccc(-n2ncc3c2ncn2nc(-c4ccco4)nc32)c(C)c1,inactive
13,CCOC(=O)c1c(NC(=O)c2cccs2)sc(C)c1C,180 nM (active)
14,COC(=O)[C@H](C)NC(=O)Nc1ccc(OC(F)(F)F)cc1,inactive
15,CCOc1ccc(N=C2SC(C(=O)O)CC(=O)N2C)cc1 (stereo not drawn),inactive
16,COc1ccccc1CNc1nc(-c2c(C)noc2C)nc2ccccc12,inactive
17,O=C(COc1ccc(F)cc1)N(CC1=CCS(=O)(=O)C1)c1ccccc1,inactive
18,Cc1ccc(S(=O)(=O)NCc2cn3ccsc3n2)c(C)c1,inactive
19,O=C(NCc1ccccn1)c1cc2ccccc2oc1=O,21 nM (active)
20,Cn1c2ccccc2c2c(C(=O)N3CCN(c4ccc(F)cc4)CC3)cn(C3CCCC3)c(=O)c21,13 nM (active)
21,CCOC(=O)c1ccc(NC(=O)CSc2nnc(COc3ccccc3OC)n2C)cc1,inactive
22,CCOC(=O)c1[nH]cnc1C(=O)NC1CCCCC1,inactive
23,OCCCNC(c1ccccc1)c1ccc(O)cc1 (stereo not drawn),inactive

row,Structure (SMILES),max dye-equivalent concentration
1,COc1ccc(OC)c2c(N)c(C#N)c(C(F)(F)C(F)(F)F)nc12,150 nM (active)
2,COc1c(O)cccc1-c1nnn(CCC(=O)OCC(=O)c2ccccc2)n1,inactive
3,CCCCn1nnnc1NCc1cc(OC)c(OC)c(OC)c1,inactive
4,CCc1cc(=O)oc2cc(C)cc(OC(C)C(=O)O)c12 (stereo not drawn),110 nM (active)
5,COc1ccc(C(=O)Cn2nnc(-c3ccc(N4CCOCC4)cc3)n2)cc1OC,inactive
6,CC(C)c1ccc(-c2nn[nH]n2)cc1,inactive
7,CS(=O)(=O)N(C(=O)NC(=O)NC1CCS(=O)(=O)C1)C1CCCCC1 (stereo not drawn),inactive
8,N=c1n(Cc2ccc(Cl)cc2)c2ccccc2n1CC(O)c1ccco1 (stereo not drawn),11 nM (active)
9,COc1ccc(NC(=O)c2c(C)oc3c2CCCC3)cc1,inactive
10,COC(=O)c1ccc(C2NC(=O)NC(C)=C2C(=O)N(C)C)cc1 (stereo not drawn),inactive
11,CCC[C@H]1C(=O)N2C(N(C)C)=Nc3ccc(C)cc3N2C1=O,inactive
12,c1ccc(CNc2ncncc2-c2cccnc2)cc1,inactive
13,COc1cc(C(=O)Nc2oc(-c3ccccc3)c(-c3ccccc3)c2C#N)cc(OC)c1OC,11 nM (active)
14,Cc1nc(-c2ccc(NC(=O)c3cccs3)cc2)cs1,280 nM (active)
15,Cc1ccc(S(=O)(=O)NC(=O)NN2C[C@H]3CCC[C@@H]3C2)cc1,inactive
16,COc1ccc(OC)c(NC(=O)CSc2nc3cccnc3n2C)c1,inactive
17,CCNc1ncc2ncc(=O)n(Cc3cccc(OC)c3)c2n1,16 nM (active)
18,CCOc1ccc(NC(=O)CC2NCCNC2=O)cc1 (stereo not drawn),inactive
19,C=CCn1c(COc2ccccc2C)nnc1SCC(=O)O,inactive
20,CC(=O)NC1=NC(=O)CS1,inactive
21,CCOc1ccc(NS(=O)(=O)c2ccc(OCC(=O)NCCCOC)cc2)cc1,inactive
22,O=C(Cn1cnc2c(cnn2-c2ccccc2)c1=O)NCc1ccccc1,inactive
23,O=C(c1cc(-c2cccs2)on1)N1CCCCC1,inactive

row,Structure (SMILES),max dye-equivalent concentration
1,C=C(C)Cn1c(SCC(=O)NCc2ccco2)nc2sc3c(c2c1=O)CCC3,inactive
2,CCCc1nc(-c2ccccc2O)n(-c2ccccc2)n1,inactive
3,Nc1nc2c(ncn2[C@H]2CC[C@@H](CO)O2)c(=O)n1C(=O)c1ccccc1,inactive
4,CCOc1ccc2nc(NCCNS(=O)(=O)c3ccccc3)c(C#N)cc2c1,86 nM (active)
5,Cc1cccc(-n2nc3c(c2NC(=O)c2ccc(Br)o2)CSC3)c1C,inactive
6,Cc1cc2c(cc1C)NC1=C(N2)O[C@H](c2c[nH]c3ccc(COc4ccccc4)cc23)C1=O,inactive
7,COCCNC(=O)C(c1ccc(C)o1)N(Cc1cccs1)C(=O)c1snc(C(N)=O)c1N (stereo not drawn),88 nM (active)
8,CS(=O)(=O)N(CC(=O)N1CCN(Cc2ccc3c(c2)OCO3)CC1)c1ccc2c(c1)OCO2,inactive
9,O=C(c1cc(C(F)(F)F)cc(C(F)(F)F)c1)N1CCC2(CCCN(Cc3ccncc3)C2)CC1,inactive
10,CC1(CCC(=O)OC2CCCCC2)OCCO1,inactive
11,Cc1cc(C(=O)OCC(=O)c2c(N)n(C)c(=O)n(C)c2=O)c(C)o1,inactive
12,COc1ccc2oc(=O)c(C(=O)N3CCCc4ccccc43)cc2c1,inactive
13,CCc1nnc(NC(=O)c2c(O)c3c([nH]c2=O)CCCC3)s1,inactive
14,Cn1c(=O)cc(OCCCC(=O)N2CCN(c3ccccn3)CC2)c2ccccc21,inactive
15,CCCCCCn1c(CN2CCCC(C)C2)nc2c1c(=O)n(C)c(=O)n2C (stereo not drawn),inactive
16,CCOC(=O)C1CCCCN1Cc1ccc(OC)c(OC)c1OC (stereo not drawn),inactive
17,COCCNc1ncnc2ccc(-c3cccnc3)cc12,inactive
18,CC(=O)N1CCC2(CCCN(c3ncccn3)C2)CC1,inactive
19,CCN(CC)CCCNC(=O)c1cc(-c2cccc(Cl)c2)on1,inactive
20,COCCOC(=O)C1=C(C)Nc2nc(C)nn2C1c1ccccc1 (stereo not drawn),inactive
21,Cc1cc(N2CCCC2=O)cc(C)c1S(N)(=O)=O,inactive
22,CC1CCCCC1NC(=O)CCS(=O)(=O)c1cccc2nonc12 (stereo not drawn),inactive
